High-throughput results from PubChem BioAssay.
An excerpt weighted towards active compounds, which were near 1.3% of everything screened.
Calb biofilm kill – kills Candida albicans biofilms | 0.14% of 85,000 active | C. albicans biofilm + clotrimazole, Alamar Blue | AID 834 | inhibition, % at 6 µM;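 active means inhibition above 20%; inactive means inhibition below 20%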;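 further: preformed 24 hr biofilms exposed to compound for 48 hr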
GALR2 antag – blocks the human galanin receptor 2; 0.39% of 140,000 active; GALR2-expressing cells, antagonist mode; O43603; inhibition, % at 4 µM; AID 828; in the data active means inhibition above about 27%;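 further: cells stimulated with galanin 1-16 at roughly its EC80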
Target sequence (O43603 whole entry, looked up): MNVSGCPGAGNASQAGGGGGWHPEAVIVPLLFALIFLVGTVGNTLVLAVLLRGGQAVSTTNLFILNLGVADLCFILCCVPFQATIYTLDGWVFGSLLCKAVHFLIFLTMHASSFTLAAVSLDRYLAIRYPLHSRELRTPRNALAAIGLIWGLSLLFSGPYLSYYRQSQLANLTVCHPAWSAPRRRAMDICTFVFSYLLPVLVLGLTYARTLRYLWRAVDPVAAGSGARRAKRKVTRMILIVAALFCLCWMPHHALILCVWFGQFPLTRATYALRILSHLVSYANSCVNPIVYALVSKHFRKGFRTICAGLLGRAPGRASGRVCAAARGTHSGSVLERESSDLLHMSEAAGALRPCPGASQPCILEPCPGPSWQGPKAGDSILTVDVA
Smad3 FoxH1 inh – Smad3 (human) transcription factor binding inhibition. TR-FRET Smad3/Dy647-FoxH1 peptide binding, europium anti-His. inhibition, % at 25 µM. 0.29% of 88,000 active. AID 630;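 active means compounds that reduce the energy-transfer binding signal between the protein and its labelled peptide by more than half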
S1P2 ag – S1P2 (human) receptor agonism | O95136 | S1P2-expressing cell line, agonist reporter read-out | activation, % at 4.5 µM | 0.46% of 97,000 active; in the data active means activation above about 16%
GALR2 agonist – GALR2 (human) receptor agonism; O43603; GALR2-expressing cells, agonist activation read-out; activation, % (test concentration not listed); 0.48% of 140,000 active; AID 803; in the data active means activation above about 5%, passing the limit was not always enough
S1P2 antag – blocks the human S1P2 receptor. cell-based S1P2 antagonist assay, inhibition at 5 uM. inhibition, % at 5 µM. 0.21% of 97,000 active. AID 736; in the data active means inhibition above about 45%;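 further: CRE beta-lactamase reporter cells expressing human S1P2 stimulated with S1P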
Of the large screens only hits and unclear results are named; the others gave an inactive call; [ ] = remark or other dose.

N/C(=N\N=C\c1ccc(O)cc1O)N[N+](=O)[O-]	none
COc1ccccc1/C=N/N=C(/N)N[N+](=O)[O-]	Calb biofilm kill 44.4
CCN1/C(=C\C=C\C2=[N+](CC)c3ccccc3C2(C)C)C(C)(C)c2ccccc21	S1P2 antag 105.7
C[C@@H]1O[C@H](OC2[C@@H](O)[C@H](O)C(O)[C@H](O)[C@H]2O)[C@@H](N)C[C@H]1N=C(N)C(=O)O (some centres undefined)	none (no result: Calb biofilm kill, GALR2 antag, S1P2 ag, GALR2 agonist, S1P2 antag)
CCOP(=O)(C(NC(=O)c1ccccc1Cl)=C(Cl)Cl)c1ccccc1 (centres undefined)	Calb biofilm kill 68.8
CC(C)OC(=O)c1c(N)n(CC2CCCO2)c2nc3ccccc3nc12 (centres undefined)	none
O=C(O)CN1CCN(CC(=O)O)CC(=O)[O][Hg][O]C(=O)C1	none (no result: Calb biofilm kill, GALR2 antag, S1P2 ag, GALR2 agonist, S1P2 antag)
O=C(NCC1CC1)[C@@H]1C2c3ccccc3C(c3ccccc32)[C@@H]1C(=O)O	none (no result: Calb biofilm kill, GALR2 antag, S1P2 ag, GALR2 agonist, S1P2 antag)
O=C(O)C[C@H]1OCC=C2CN3CC[C@]45C6=CC(=O)C(=O)C([N+](=O)[O-])=C6N[C@H]4[C@H]1[C@H]2C[C@H]35	Smad3 FoxH1 inh 58.0 (no result: Calb biofilm kill, GALR2 antag, S1P2 ag, GALR2 agonist, S1P2 antag)
Nc1c(C(=O)NCCCc2ccccc2)c2nc3ccccc3nc2n1Cc1cccs1	S1P2 ag 83.7, GALR2 agonist 32.1
Cn1c(=O)cc(SCC(=O)N2CCC3(CC2)OCCO3)c2ccc(Cl)cc21	Smad3 FoxH1 inh 55.7[fluorescence artefact?]
C/C(N[O-])=C(\C)[N+]([O-])=[Rh][Cl].CC(=N\[O-])/C(C)=N/[O-].c1ccc([PH+](c2ccccc2)c2ccccc2)cc1	none (no result: Calb biofilm kill, GALR2 antag, S1P2 ag, GALR2 agonist, S1P2 antag)
COC1=C(C)C(=O)c2c(c(COC(N)=O)c3n2C[C@@H]2[C@H]3N2C)C1=O (some centres undefined)	none (no result: Calb biofilm kill, GALR2 antag, S1P2 ag, GALR2 agonist, S1P2 antag)
Nc1cc[c]([Hg])cc1.Nc1nc2c(ncn2[C@H]2O[C@H](CO)[C@@H](O)[C@@H]2O)c(=[SH+])[nH]1	Smad3 FoxH1 inh 72.8 (no result: Calb biofilm kill, GALR2 antag, S1P2 ag, GALR2 agonist, S1P2 antag)
O=S(=O)(O)/C(=C\c1ccccc1)c1ccccc1 (tested in a mixture with another compound)	none (no result: Calb biofilm kill, GALR2 antag, S1P2 ag, GALR2 agonist, S1P2 antag)
CC(=O)O/C(=C1\C[C@@H]2[C@H]3CC=C4C[C@@H](OC(C)=O)CC[C@]4(C)[C@@H]3CC[C@@]2(C)C1=O)C(F)(F)F	none (no result: Calb biofilm kill, GALR2 antag, S1P2 ag, GALR2 agonist, S1P2 antag)
CCCCn1c(NS(=O)(=O)c2ccc(C)cc2)c(C(=O)OCC)c2nc3ccccc3nc21	GALR2 agonist 7.0 (no result: Calb biofilm kill, Smad3 FoxH1 inh, S1P2 ag, S1P2 antag)
C1C[C@@H]2CN(CCCN3CCOCC3)[C@H](C1)O2	none (no result: Calb biofilm kill, GALR2 antag, S1P2 ag, GALR2 agonist, S1P2 antag)
CCCCCCn1c(N)c(C(=O)NCCN2CCOCC2)c2nc3ccccc3nc21	S1P2 ag 29.5, GALR2 agonist 20.4
CCCNC(=O)c1c(N)n(CC2CCCO2)c2nc3ccccc3nc12 (centres undefined)	Smad3 FoxH1 inh 60.6
CCCCn1c(N)c(C(=O)NCc2cccs2)c2nc3ccccc3nc21	S1P2 ag 18.3, GALR2 agonist 35.6
CC(C)[C@@H](Br)C(=O)NCC(=O)O	none (no result: Calb biofilm kill, GALR2 antag, S1P2 ag, GALR2 agonist, S1P2 antag)
O=C(CSc1ccccc1)N1CCC2(CC1)OCCO2	none
CC(C)OCCCNC(=O)c1c(N)n(CC2CCCO2)c2nc3ccccc3nc12 (centres undefined)	S1P2 ag 18.1, GALR2 agonist 11.5
CCCCCn1c(N)c(C(=O)NCc2cccs2)c2nc3ccccc3nc21	none
Nc1nc(N)c(N=Nc2ccc([As](=O)(O)O)c(O)c2)c(N)n1	Smad3 FoxH1 inh 83.7 (no result: Calb biofilm kill, GALR2 antag, S1P2 ag, GALR2 agonist, S1P2 antag)
CCCCCn1c(N)c(C(=O)NCCN2CCOCC2)c2nc3ccccc3nc21	S1P2 ag 16.4 (no result: Calb biofilm kill)
COc1ccc(CCNC(=O)c2c(N)n(CCN3CCOCC3)c3nc4ccccc4nc23)cc1OC	none
Cc1c(C(=O)N2CCC3(CC2)OCCO3)oc2ccc(S(=O)(=O)N3CCOCC3)cc12	Smad3 FoxH1 inh 66.5
COCCCn1c(N)c(C(=O)NCCC(C)C)c2nc3ccccc3nc21	S1P2 ag 28.6, GALR2 agonist 33.1
Nc1nc(N)c(N=Nc2ccc([As](=O)(O)O)cc2)c(=O)[nH]1	none (no result: Calb biofilm kill, GALR2 antag, S1P2 ag, GALR2 agonist, S1P2 antag)
O=C(O)[C@@H]1[C@H](C(=O)O)[C@]2(Cl)C(Cl)=C(Cl)[C@@]1(Cl)C2(Cl)Cl	none (no result: Calb biofilm kill, GALR2 antag, S1P2 ag, GALR2 agonist, S1P2 antag)
CN(C)CS/C(N)=N/[C@H](O)C(Cl)(Cl)Cl	Smad3 FoxH1 inh 53.8 (no result: Calb biofilm kill, GALR2 antag, S1P2 ag, GALR2 agonist, S1P2 antag)
O=C1NC(=O)N(c2ccccc2)C(=O)/C1=C/c1ccc(Sc2ccccc2)o1	S1P2 antag 47.2 (no result: Calb biofilm kill, Smad3 FoxH1 inh)
CCCCNC(=O)c1c(N)n(Cc2ccc3c(c2)OCO3)c2nc3ccccc3nc12	S1P2 ag 38.0, GALR2 agonist 6.8
C[C@]12CC[C@H](O)C[C@@H]1CC[C@H]1[C@H]2CC[C@@]2(C)[C@H](C3=CC(=O)OC3)[C@H](O)C[C@]12O	none (no result: Calb biofilm kill, GALR2 antag, S1P2 ag, GALR2 agonist, S1P2 antag)
